Data reported in PubChem BioAssay (NCATS).
“And” between values parts separate entries of the source, which are not always exact repeats. Equal values may be shown once. Results filed as inconclusive are left out. Unmarked numbers belong to inactive results. The source made the active and inactive calls. Calls come from the whole dose curve; as a rule, active = well fitted curve in the direction sought with a large enough effect; inconclusive = small, poorly fitted or top-dose-only effect, or another doubt; inactive = no such curve, though single readings can be large; an effect the other way counts as inactive or inconclusive.

Molecular target: Cytochrome P450 3A7 (Homo sapiens) (UniProt P24462)
Sequence (P24462 whole entry, looked up): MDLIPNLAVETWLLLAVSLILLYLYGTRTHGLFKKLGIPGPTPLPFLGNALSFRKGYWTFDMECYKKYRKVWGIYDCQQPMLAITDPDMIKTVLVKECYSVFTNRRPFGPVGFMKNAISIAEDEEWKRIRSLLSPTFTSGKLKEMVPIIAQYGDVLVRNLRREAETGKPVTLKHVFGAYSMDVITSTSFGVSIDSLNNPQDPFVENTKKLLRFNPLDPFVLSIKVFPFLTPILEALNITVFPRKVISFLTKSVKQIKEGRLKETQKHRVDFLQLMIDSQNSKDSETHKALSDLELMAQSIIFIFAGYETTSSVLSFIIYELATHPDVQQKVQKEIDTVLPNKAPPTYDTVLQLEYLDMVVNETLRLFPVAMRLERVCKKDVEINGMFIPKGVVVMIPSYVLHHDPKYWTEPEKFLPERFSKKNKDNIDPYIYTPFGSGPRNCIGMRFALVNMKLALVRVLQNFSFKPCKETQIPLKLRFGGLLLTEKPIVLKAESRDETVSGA
Assay: Cytochrome P450 family 3 subfamily A member 7 (CYP3A7) small molecule antagonists: luciferase biochemical qHTS assay (AID 1963596); note: % is set by controls: 0 for no effect and ±100 for the full control effect; nearly all actives have a fitted effect of over 40% in size
Conditions: P450-Glo CYP3A7 enzyme luminescence, 1 h; series mostly up to 57.4 µM; activity change, negative = inhibition: at the top concentration
How it was run: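 Luminescence from luciferin released by CYP3A7 from a proluciferin substrate, read 20 min after detection reagent. Compound and enzyme-substrate mix sat 10 min before NADPH regeneration solution; reaction ran 1 h at room temperature.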

| Structure (SMILES) | activity change, negative = inhibition | Potency |
| --- | --- | --- |
| CN(C)C(=O)Oc1ccc[n+](C)c1 | 0.963% |  |
| C[N+]1(C)[C@@H]2CC(OC(=O)[C@H](CO)c3ccccc3)C[C@H]1[C@@H]1O[C@@H]12 (stereo not given in full) | 8.17% |  |
| NS(=O)(=O)c1ccc(Cl)c(S(N)(=O)=O)c1 | 8.72% |  |
| Cc1cc(-n2nc3ccc(Cl)cc3n2)c(O)c(C(C)(C)C)c1 | -16.3% |  |
| COc1cc2nc(-c3cc(F)ccc3O)nc(N[C@@H]3CNC[C@H]3C(C)(C)O)c2cc1OC | 0% |  |
| CCN(CC)CC(=O)Oc1ccc(NC(C)=O)cc1 | -9.7% |  |
| CCCCNC(=O)NS(=O)(=O)c1ccc(N)cc1 | -21.7% |  |
| CCOC(=O)[C@H](CCc1ccccc1)N[C@@H](C)C(=O)N1C(=O)N(C)C[C@H]1C(=O)O | -5.89% |  |
| Cc1ncc([N+](=O)[O-])n1C | -1.48% |  |
| Cc1ccc(-c2ccc3ncc4c(c3n2)n(C2CCN(C(=O)[C@H](C)O)CC2)c(=O)n4C)cn1 | -9.06% |  |
| NC(=O)N1c2ccccc2C=Cc2ccccc21 | -9.69% |  |
| COC(=O)c1nc(Cl)c(Cl)nc1N | 16.7% |  |
| CCN(CC)CCN | -1.45% |  |
| Cc1cccc(Oc2cnc(=O)[nH]c2)c1 | 0% |  |
| O=S(=O)(O)c1ccc(O)cc1 | -1.39% |  |
| O=C(O)CCCC[P+](c1ccccc1)(c1ccccc1)c1ccccc1 | -8.43% |  |
| NS(=O)(=O)Cc1noc2ccccc12 | 15.8% |  |
| CCCCCCCCCCCCCCCCCC(=O)O | 16.3% |  |
| CCN(CC)C(=O)C1CN2CCc3cc(OC)c(OC)cc3C2CC1OC(C)=O (stereo not given) | -17.6% |  |
| CC(=O)N[C@@H](Cc1ccc(O)cc1)C(=O)O | 6.05% |  |

| Structure (SMILES) | activity change, negative = inhibition | Potency |
| --- | --- | --- |
| C[C@@H](N)C(=O)O | -1.56% |  |
| CCCNC(C)C(=O)Nc1ccccc1C (stereo not given) |  | inactive |
| Cc1c(C)c2c(c(C)c1OC(=O)c1cccnc1)CC[C@@](C)(CCC[C@H](C)CCC[C@H](C)CCCC(C)C)O2 | -25.2% |  |
| CC(=O)OC(C)C[N+](C)(C)C (stereo not given) | -23.5% |  |
| O=C(O)CC1CCC(c2ccc(-c3ccc(Nc4ccc(C(F)(F)F)nc4)cn3)cc2)CC1 (stereo not given) | 0% |  |
| COC(=O)c1cc(Cl)c(NC(C)=O)cc1OC | -24.5% |  |
| C#CCN(C)Cc1ccccc1 | -9.34% |  |
| C=C(C)C(=O)OCC(O)CO (stereo not given) | 4.35% |  |
| CC(=O)N[C@@H](CCC(=O)O)C(=O)O | 1.06% |  |
| CC1(C)OC[C@@H](COC(=O)CCc2ccc(OC[C@@H](O)CNCCNC(=O)N3CCOCC3)cc2)O1 | -10.4% |  |
| CC(=O)N(CC(=O)N(C)C)c1ccccc1 | 68.7% |  |
| Cn1ncc(Cl)c1-c1cc(C(=O)NC(CN)Cc2ccc(F)c(F)c2)oc1Cl (stereo not given) | 0% |  |
| Nc1ccc(/C=C/c2ccc(N)cc2S(=O)(=O)O)c(S(=O)(=O)O)c1 | 6.59% [at 0.91 µM] |  |
| c1ccc2c(CC3=NCCN3)cccc2c1 | -20.3% |  |
| CCCCCCCCCCCCCCCC(=O)O | -12.6% |  |
| CN1[C@@H]2CC[C@H]1CC(OC(=O)C(O)c1ccccc1)C2 (stereo not given in full) | 2.89% |  |
| CCCCCC(C)N (stereo not given) | 3.43% |  |
| C[C@H]1O[C@@H](O[C@H]2CC[C@@]3(C)[C@H](CC[C@@H]4[C@@H]3C[C@@H](O)[C@]3(C)[C@@H](C5=CC(=O)OC5)CC[C@]43O)C2)C[C@H](O)[C@@H]1O[C@H]1C[C@H](O)[C@H](O[C@H]2C[C@H](O)[C@H](O[C@@H]3O[C@H](CO)[C@@H](O)[C@H](O)[C@H]3O)[C@@H](C)O2)[C@@H](C)O1 | 5.44% |  |
| CC(=O)OCC(=O)[C@@]12N=C(C)O[C@@H]1C[C@H]1[C@@H]3CCC4=CC(=O)C=C[C@]4(C)[C@H]3[C@@H](O)C[C@@]12C | -22.7% |  |
| O=C(O)c1ccc(OCCN2CCCCC2)cc1 | -0.302% |  |

Test system: not listed separately
Assay: Viability qHTS for spleen associated tyrosine kinase inhibitor (SYKi) drug resistant MV4-11 cells (AID 1963824); note: nearly all actives have a fitted effect of over 35% in size; note: potency is the fitted concentration of half-maximal effect
Conditions: SYKi-resistant MV4-11 viability, CellTiter-Glo, 72 h; series mostly up to 45 µM; viability, % of control: at the top concentration
How it was run: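 SYK-inhibitor-resistant MV4-11 AML cells were seeded at 500 per well onto compound and cultured 72 hours (37 °C, 5% CO2). CellTiter-Glo was then added, and after 10 min at room temperature, luminescence gave viability.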

| Structure (SMILES) | viability, % of control | Potency |
| --- | --- | --- |
| CN(C)C(=O)Oc1ccc[n+](C)c1 | 85.4% |  |
| C[N+]1(C)[C@@H]2CC(OC(=O)[C@H](CO)c3ccccc3)C[C@H]1[C@@H]1O[C@@H]12 (stereo not given in full) |  | inactive |
| NS(=O)(=O)c1ccc(Cl)c(S(N)(=O)=O)c1 | 79% |  |
| Cc1cc(-n2nc3ccc(Cl)cc3n2)c(O)c(C(C)(C)C)c1 | 80.2% |  |
| COc1cc2nc(-c3cc(F)ccc3O)nc(N[C@@H]3CNC[C@H]3C(C)(C)O)c2cc1OC |  | 11.6 nM (active) and 5.3 nM (active) |
| CCN(CC)CC(=O)Oc1ccc(NC(C)=O)cc1 | 84.1% |  |
| CCCCNC(=O)NS(=O)(=O)c1ccc(N)cc1 |  | 2.11 µM (active) |
| CCOC(=O)[C@H](CCc1ccccc1)N[C@@H](C)C(=O)N1C(=O)N(C)C[C@H]1C(=O)O |  | inactive |
| Cc1ncc([N+](=O)[O-])n1C | 94.5% |  |
| Cc1ccc(-c2ccc3ncc4c(c3n2)n(C2CCN(C(=O)[C@H](C)O)CC2)c(=O)n4C)cn1 |  | 0.058 µM (active) |
| NC(=O)N1c2ccccc2C=Cc2ccccc21 | 79.4% |  |
| COC(=O)c1nc(Cl)c(Cl)nc1N |  | 0.596 µM (active) |
| CCN(CC)CCN | 81.8% |  |
| Cc1cccc(Oc2cnc(=O)[nH]c2)c1 | 82.9% |  |
| O=S(=O)(O)c1ccc(O)cc1 | 87.7% |  |
| O=C(O)CCCC[P+](c1ccccc1)(c1ccccc1)c1ccccc1 | 84.7% |  |
| NS(=O)(=O)Cc1noc2ccccc12 | 83.2% |  |
| CCCCCCCCCCCCCCCCCC(=O)O | 83.1% |  |
| CCN(CC)C(=O)C1CN2CCc3cc(OC)c(OC)cc3C2CC1OC(C)=O (stereo not given) | 92.3% |  |
| CC(=O)N[C@@H](Cc1ccc(O)cc1)C(=O)O | 102% |  |

| Structure (SMILES) | viability, % of control | Potency |
| --- | --- | --- |
| C[C@@H](N)C(=O)O | 76.8% |  |
| CCCNC(C)C(=O)Nc1ccccc1C (stereo not given) | 72.4% |  |
| Cc1c(C)c2c(c(C)c1OC(=O)c1cccnc1)CC[C@@](C)(CCC[C@H](C)CCC[C@H](C)CCCC(C)C)O2 | 102% |  |
| CC(=O)OC(C)C[N+](C)(C)C (stereo not given) | 90.6% |  |
| O=C(O)CC1CCC(c2ccc(-c3ccc(Nc4ccc(C(F)(F)F)nc4)cn3)cc2)CC1 (stereo not given) |  | 18.6 µM (active) |
| COC(=O)c1cc(Cl)c(NC(C)=O)cc1OC | 94.5% |  |
| C#CCN(C)Cc1ccccc1 | 72.2% |  |
| C=C(C)C(=O)OCC(O)CO (stereo not given) | 92.1% |  |
| CC(=O)N[C@@H](CCC(=O)O)C(=O)O | 74.9% |  |
| CC1(C)OC[C@@H](COC(=O)CCc2ccc(OC[C@@H](O)CNCCNC(=O)N3CCOCC3)cc2)O1 | 93.2% |  |
| CC(=O)N(CC(=O)N(C)C)c1ccccc1 | 78.7% |  |
| Cn1ncc(Cl)c1-c1cc(C(=O)NC(CN)Cc2ccc(F)c(F)c2)oc1Cl (stereo not given) |  | 4.68 µM (active) |
| Nc1ccc(/C=C/c2ccc(N)cc2S(=O)(=O)O)c(S(=O)(=O)O)c1 | 94.1% [at 0.588 µM] |  |
| c1ccc2c(CC3=NCCN3)cccc2c1 |  | 11.9 µM (active) |
| CCCCCCCCCCCCCCCC(=O)O | 79% |  |
| CN1[C@@H]2CC[C@H]1CC(OC(=O)C(O)c1ccccc1)C2 (stereo not given in full) | 115% |  |
| CCCCCC(C)N (stereo not given) | 90.5% |  |
| C[C@H]1O[C@@H](O[C@H]2CC[C@@]3(C)[C@H](CC[C@@H]4[C@@H]3C[C@@H](O)[C@]3(C)[C@@H](C5=CC(=O)OC5)CC[C@]43O)C2)C[C@H](O)[C@@H]1O[C@H]1C[C@H](O)[C@H](O[C@H]2C[C@H](O)[C@H](O[C@@H]3O[C@H](CO)[C@@H](O)[C@H](O)[C@H]3O)[C@@H](C)O2)[C@@H](C)O1 |  | 0.133 µM (active) |
| CC(=O)OCC(=O)[C@@]12N=C(C)O[C@@H]1C[C@H]1[C@@H]3CCC4=CC(=O)C=C[C@]4(C)[C@H]3[C@@H](O)C[C@@]12C | 75.2% |  |
| O=C(O)c1ccc(OCCN2CCCCC2)cc1 | 95.4% |  |
